From PubChem BioAssay (NCATS)
Inconclusive results are not listed. Where a call stands in place of a potency, no number is given. Activity calls are given as the source filed them. Calls follow the shape of the dose curve; as a rule, active = well fitted inhibition curve with a large enough effect; inconclusive = small, poorly fitted or top-dose-only effect; inactive = flat fitted curve, though single readings scatter.

target: Calcium and integrin-binding protein 1 (Homo sapiens) (UniProt Q99828); test: Primary qHTS for Identification of Calcium Integrin Binding Protein 1 (CIB1) Competitor (AID 1508620); details: CIB1-GST / FITC-alphaIIb peptide fluorescence polarization; series mostly up to 114 µM
Sequence (Q99828 whole entry, looked up): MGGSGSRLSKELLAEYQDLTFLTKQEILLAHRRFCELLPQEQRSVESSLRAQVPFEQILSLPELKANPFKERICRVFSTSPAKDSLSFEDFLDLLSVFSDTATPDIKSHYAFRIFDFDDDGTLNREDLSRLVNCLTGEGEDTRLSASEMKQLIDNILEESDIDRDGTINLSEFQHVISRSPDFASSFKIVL
Procedure, shortened: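 Fluorescence polarization competition: GST-tagged CIB1 (1 uM final) preincubated with compound 15 min at room temperature, then FITC-labelled alphaIIb peptide (100 nM final) added. After 15 min at room temperature, polarization read at Ex 480/Em 540.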
Potency is read from the fitted curve at half-maximal effect.

SMILES	Potency
Cc1cc(C)nc(NC(=S)N2CCN(c3cccc(C#N)c3)CC2)c1	inactive
Cn1c2cc(C=O)sc2c2cnn(Cc3ccccc3F)c(=O)c21	inactive
COc1ccc(CN(Cc2ccccc2)S(=O)(=O)c2ccccc2)cc1COc1ccc(NC(C)=O)cc1	inactive
Cn1nnnc1Sc1ncnc2scc(-c3ccccc3Cl)c12	inactive
O=C(NCCCCc1ccccc1)C1CCN(c2nc(-c3ccc(Br)cc3)cs2)CC1	inactive
Cc1ccc(NS(=O)(=O)c2cc3c(cc2N(C)CCN(C)C)NC(=O)CC3)cc1C	inactive
CC(=O)NC(c1ccco1)c1cc(Cl)c2ccc(N3CCCCC3)nc2c1O (centres undefined)	inactive
O=C(O)c1ccccc1-c1noc(-c2ccccc2F)n1	inactive
O=[S+]([O-])(Nc1ccc2ccccc2c1)c1ccc(NCc2ccc(Cl)cc2O)cc1	inactive
Cc1c(P(=S)(c2ccccc2)c2ccccc2)[n+]2ccccc2n1CCCCc1ccccc1	inactive
Cc1ccc(OCCn2c(CCNC(=O)/C=C/c3ccccc3)nc3ccccc32)cc1	inactive
Cc1ccc(-c2ccc(=O)n(CC(=O)NCCCN(C)C)n2)cc1	inactive
CN(Cc1ncc[nH]1)c1ncnc2ccc(-c3ccc4c(c3)OCO4)cc12	inactive
Clc1ccccc1-c1ccc2ncnc(NCc3ccc4c(c3)OCO4)c2c1	inactive
Nc1nc(NCc2ccc(-c3cccnc3)cc2)c2ccccc2n1	inactive
Cc1cc(C)nc(NC(=S)N2CCN(c3ccc4nsnc4c3)CC2)c1	50.1 µM (active)
COc1cccc(C2N=C(Nc3nc4ccccc4o3)NC3=C2C(=O)CCC3)c1 (centres undefined)	inactive
CCOC(=O)C1CCN(C(=O)C(C)(C)NC(=O)Nc2ccc([N+](=O)[O-])cc2)CC1	inactive
CCOC(=O)c1ccoc1-c1ccc2ncnc(N(C)Cc3sccc3C)c2c1	inactive
O=S(=O)(c1c(F)cccc1F)C1CCN(S(=O)(=O)c2ccc3c(c2)OCCO3)CC1	inactive

SMILES	Potency
O=S(=O)(c1ccc2c(c1)OCCO2)N1CCN(S(=O)(=O)c2cccs2)CC1	inactive
O=C(Cc1nnc(CNC(=O)c2ccccc2)o1)Nc1cc(C(F)(F)F)ccc1Cl	inactive
Cc1csc(CNc2ncnc3ccc(-c4cccnc4)cc23)c1	inactive
COc1cccc(-c2nnc3n2N=C(c2ccc(OC)cc2OC)CS3)c1	inactive
Cc1cc(C)nc(NC(=S)N2CCN(c3nc4ccccc4o3)CC2)c1	inactive
O=C(CNC(=O)c1ccc(-c2ccccc2)cc1)OC(C(=O)Nc1cc(C(F)(F)F)ccc1Cl)c1ccccc1 (centres undefined)	inactive
Cc1ccc(S(=O)(=O)N2CCN(c3nc(-c4ccco4)nc4ccccc34)CC2)cc1	inactive
COc1ccc(C(=O)N(Cc2ccccc2)Cc2ccccc2)c(O)c1	inactive
CCCC1CCN(C(=O)CC(c2ccc3c(c2)OCO3)c2c(O)cc(OC)cc2OC)C1 (centres undefined)	inactive
COc1cc(-c2ccc3ncnc(NCC4CCCO4)c3c2)cc(OC)c1OC (centres undefined)	inactive
Cc1cccc(-n2cnc3cc(C(=O)N4CCOCC4)ccc32)c1	inactive
COc1cc(-c2nc(Nc3ccc(F)c(F)c3)c3ccccc3n2)ccn1	inactive
COc1ccc(-c2nnc3n2N=C(c2c(OC)cccc2OC)CS3)c(OC)c1	inactive
Cc1nc(CCN(C)c2ncnc3ccc(-c4ccc5c(c4)OCO5)cc23)cs1	inactive
CN1CCN(c2nn3c(=O)c4ccccc4nc3s2)CC1	inactive
CN(Cc1cccs1)c1ncnc2ccc(-c3ccc4cn(C)nc4c3)cc12	inactive
Cc1cccc(NC(=O)c2cnn3c(C)cc(C)nc23)c1	inactive
CS(=O)(=O)/C=C/c1nc(Nc2cc(F)cc(F)c2)c2ncn(CC(F)F)c2n1	inactive
CC(C)(C)OC(=O)N1CCC(c2ccc(NCc3ccc(-c4ccc(C#N)cc4)o3)cc2)CC1	inactive
